KB-V1 MDR tox: kills drug-selected multidrug resistant KB-V1 cells | KB-V1 MDR cells viability, CellTiter-Glo, 72 h | Potency, µM (top dose mostly 46.1 µM), hits mostly cytotoxic | hit rate 3.4% among 400,000 | AID 1347076; note: nearly all actives have a fitted effect of over 60% in size
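Cytotoxicity toward P-gp-expressing KB-V1 cells was determined as loss of CellTiter-Glo luminescence after 72 h at 37 degrees C. Compounds were tested in quantitative HTS format across a concentration range, with curves fitted to normalized data.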
SW480 rereplic: inducers of DNA re-replication in SW480 colon cancer cells. SW480 DNA re-replication, Hoechst DNA content imaging, 48 h. hit rate 1.8% among 340,000. Potency, µM (top dose mostly 46.1 µM), usual class: activators; note: nearly all actives have a fitted effect of over 55% in size
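250 cells/well; 23 nL cpd via pin tool; 48 hr, 37 C, 5% CO2; Hoechst 40 min; imager read of total nuclear intensity, ex 405/em 500-530 nm.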
MCF10A rereplic: inducers of DNA re-replication in MCF 10A breast cells; MCF 10A DNA re-replication, Hoechst nuclear intensity, 48 h; Potency, µM (doses to about 46.1 µM), actives largely listed as activators; hit rate 2.9% among 350,000; AID 624296; note: nearly all actives have a fitted effect of over 50% in size
ELG1 repair inh: inhibitors of ELG1-dependent DNA repair in HEK293T cells | HEK293T ELG1-luciferase reporter, luminescence, 16 h; DNA damage induced by 5-fluorouridine | Potency, µM (series often up to 46.1 µM), hits mostly inhibitors | hit rate 2.3% among 330,000 | AID 504467; note: nearly all actives have a fitted effect of over 55% in size
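Quantitative HTS, concentration-response format. 2,000 cells/well co-treated with 5-fluorouridine and compound, 16 hr in 5% CO2 at 37 °C; ONE-Glo luminescence read after 30 min.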
KB-3-1 cytotox: KB-3-1 parental cell cytotoxicity; AID 1347075; hit rate 1.4% among 400,000; KB-3-1 viability, CellTiter-Glo ATP luminescence, 72 h; Potency, µM (titrated, usually from 46.1 µM), most hits filed as cytotoxic; note: nearly all actives have a fitted effect of over 60% in size
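KB-3-1 parental drug-naive adenocarcinoma cells in DMEM/10% FBS, incubated 72 h at 37 C with pin-transferred compounds across a concentration series. Viability by CellTiter-Glo luminescence; concentration-response curves fitted after normalization.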
A number is an active result; 0 = inactive; ? = inconclusive; - = not tested or not shown; ! = a repeat was not active; [ ] = another dose, or the depositor's remark. Hits are enriched below; roughly 8.1% of the tested compounds scored in any of these assays. Calls come from the whole dose curve; as a rule, active = well fitted curve in the direction sought with a large enough effect; inconclusive = small, poorly fitted or top-dose-only effect, or another doubt; inactive = no such curve, though single readings can be large; an effect the other way counts as inactive or inconclusive.

SMILES	KB-V1 MDR tox	SW480 rereplic	MCF10A rereplic	ELG1 repair inh	KB-3-1 cytotox
CC1(C)COC(c2cc([N+](=O)[O-])ccc2Cl)=N1	0	0	0	0	0
O=C(Cn1ncc2ccsc2c1=O)N1CCN(c2ccccc2F)CC1	0	-	-	-	0
CC(C)=CCC1C(=O)N(c2ccccc2)N(c2ccccc2)C1=O	-	?	29.9µM	-	-
CCc1cc(=O)oc2c(C)c(OC(C)C(=O)NCCCN3CCOCC3)ccc12 (configuration not stated)	0	?	?	0	0
Oc1ccc(/C=N/N2CCN(C3c4ccccc4-c4ccccc43)CC2)c(O)c1	0	?	6.5µM	0	0
O=C(NCc1ccccn1)c1cc(-c2ccc(Cl)cc2)nc2ccccc12	11.6µM	0	0	?	0
CC(=O)Nc1ccc(Cl)c(C(N)=O)c1	0	0	0	0	0
CC1(C)OC(=O)C2=C(C[C@@H](C3CCCCC3)O[C@H]2c2ccc(Cl)cc2)O1	0	-	-	-	0
COCCNC(=O)CN(C(=O)c1ccc(N2CCCC2)nc1)c1ccc(F)c(Cl)c1	?	0[1.84 µM]	0	0	0
COc1ccc(OCCNC(=O)c2cccc(Oc3ccc(C(F)(F)F)cc3[N+](=O)[O-])c2)cc1	2.91µM	0	?	?	?
Cc1ccc(NNC(=O)C(=O)N2CCCCC2)cc1	0	0	6.5µM	0	0
CN(c1ccc(C(=O)N2CCCCCC2)cc1)S(=O)(=O)c1ccc(Cl)cc1	23µM	0	0	?	0
CC(Oc1ccc(Cl)cc1Cl)C(=O)NC1=NN(c2ccccc2)C(=O)C1 (configuration not stated)	0	0	18µM	0	0
O=C(NCCc1ccccc1)C1CCN(S(=O)(=O)c2ccc(-c3nn[nH]n3)cc2)CC1	0	0	0	0	0
CCc1cccc(CC)c1NC(=O)CNCc1cccs1	0	0	0	0	0
COc1ccc2nc(SCC(=O)N3CC(=O)Nc4ccccc43)c(C#N)cc2c1	?	5.01µM	2.82µM	16.4µM	2.59µM
COc1ccccc1NS(=O)(=O)c1cc(C(=O)N2CC(C)CC(C)C2)ccc1C (configuration not stated)	2.3µM	0	0	0	0
CCC(Sc1nc2sc(C(=O)OC)c(C)c2c(=O)n1N)C(=O)NCC1CCCO1 (configuration not stated)	16.4µM	0	0	?	0
Cc1ccccc1CSc1nnc(-c2ccncc2)n1C	0	0	0	0	0
CCN(C(=O)Cn1c(=O)oc2cc(Cl)ccc21)c1cccc(C(F)(F)F)c1	?	-	-	-	0
CCc1ccccc1NC(=O)[C@@H](c1ccccc1)N1Cc2ccccc2C1=O	0	-	-	-	0
CCC(C)NC(=O)CCc1nnc2ccc(N3CCC(C)CC3)nn12 (configuration not stated)	0	0	0	0	0
CCC(=O)NC(C)c1cc(Cl)c2cccnc2c1O (configuration not stated)	0	?	?	?	8.2µM
COc1ccc(-c2ccc3c(c2)O[C@H](CN(C)C(=O)Nc2ccccc2F)[C@@H](C)CN([C@H](C)CO)S3(=O)=O)cc1	11.6µM	-	-	-	?
O[C@@H](c1cc(C(F)(F)F)nc2c(C(F)(F)F)cccc12)[C@H]1CCCCN1	?	?	?	0	18µM!
SMILES	KB-V1 MDR tox	SW480 rereplic	MCF10A rereplic	ELG1 repair inh	KB-3-1 cytotox
Cc1cccc(NC(=O)c2ccc(OCc3c(C)noc3C)cc2)c1C	?	?	0	0	?
CC(O)CNCCCOc1ccc(Cl)cc1C(C)(C)C (configuration not stated)	21µM	0	0	0	?
CC(C)NC(=O)CN1CCN(Cc2nc(-c3cccs3)no2)CC1	0	0[1.84 µM]	0	0	0
Clc1ccc2nccnc2c1	0	-	-	-	?
CC(=O)c1ccc(S(=O)(=O)NCC(=O)N2CCN(C/C=C/c3ccccc3)CC2)cc1	18µM	0	0	0	0
COc1ccc(/C=N/NC(=O)c2cccc(Br)c2)cc1CSc1ccccn1	12µM	?	15µM	0	?
COc1ccc(C2(CNC(=O)c3ccc(OC)c([N+](=O)[O-])c3)CCCCC2)cc1OC	2.6µM	0	0	15µM	0
CC(C)(C)c1cc(=O)n2c(C#N)c(C#N)nc2[nH]1	0	0	0	0	0
COC(=O)c1cccc(Nc2ncnc3ccc(C)cc23)c1	?	0	?	?	0
CCN(CC)c1ccc(NC(=O)Nc2cccc(C(C)=O)c2)cc1	0	?	0	-	0
CCOc1ccc(N(CC(=O)Nc2ccccc2OC)S(C)(=O)=O)cc1	?	?	?	0	?
Cc1cc(C)cc(N(CC(=O)N2CCC(C)CC2)S(=O)(=O)c2ccccc2)c1	16.4µM	?	0	-	0
Cc1cnc(CNC(=O)c2ccc3oc(C(C)C)nc3c2)[nH]1	?	0	0	?	0
Cc1ccc(NC(=O)c2cc(S(=O)(=O)N3CCCc4ccccc43)ccc2F)cc1F	0	-	-	-	25.9µM
Cc1cc(=O)oc2cc(NC(=O)c3cccc(F)c3)ccc12	0	0	0	?	0
COc1ccc(-c2cc(C(=O)N(C)CC(=O)Nc3ccccc3C(F)(F)F)c3ccccc3n2)cc1OC	0	0	?	-	0
CCCn1c(-c2ccccc2)cc(SC)c(C#N)c1=O	0	5.8µM	0	0	0
O=c1cc(-c2ccccc2)nc2cc(-c3ccco3)[nH]n12	0	0	0	0	0
CC1CC(C)CN(C(=O)C(C)N2CCN(S(=O)(=O)c3cccs3)CC2)C1 (configuration not stated)	0	0	0	0	0
COc1ccc(S(=O)(=O)N2CCN(C(=O)C3CCC3)CC2)cc1	0	0	0	0	0
CCOC(=O)c1ccc(N2CC(O)=C(c3nc4ccccc4c(=O)[nH]3)C2=N)cc1	0	0	20.6µM	0	0
COCCNC(=S)NC(=O)CC12CC3CC(CC(C3)C1)C2	16µM	0	0	0	0
FC(F)(F)c1nnc2c(Sc3ccccc3)nc3ccccc3n12	?	?	?	?	12µM
CCN(CCCNC(=O)C1CCN(S(=O)(=O)CC)CC1)c1ccccc1	0	0	2.9µM	0	0
CC1(C)Oc2c(ccc(O)c2CN2CCOCC2)C2=C1CCCC2	18µM	0	0	-	0
CCOC(=O)Nc1cccc(NC(=O)c2cc(OC)cc(OC)c2)c1	?	0	0	15µM	0
COc1cc(OC)cc(C(=O)NCCCCCCNC(=O)c2cc(OC)cc(OC)c2)c1	18µM	?	0	?	0

Compound activity from PubChem.
